# Laboratory results published in PubChem BioAssay AID651776 (Vanderbilt Specialized Chemistry Center, 2012).
# Target: Muscarinic acetylcholine receptor M5 (Homo sapiens) (UniProt P08912)
# Assay: agonist curve shift by M5 PAMs – cell-based, calcium fluorescence, mechanism study (AID 651776)
# Conditions: M5-expressing cells, stronger effect = higher value
# Sequence of Muscarinic acetylcholine receptor M5 (Homo sapiens) (P08912 whole entry, looked up): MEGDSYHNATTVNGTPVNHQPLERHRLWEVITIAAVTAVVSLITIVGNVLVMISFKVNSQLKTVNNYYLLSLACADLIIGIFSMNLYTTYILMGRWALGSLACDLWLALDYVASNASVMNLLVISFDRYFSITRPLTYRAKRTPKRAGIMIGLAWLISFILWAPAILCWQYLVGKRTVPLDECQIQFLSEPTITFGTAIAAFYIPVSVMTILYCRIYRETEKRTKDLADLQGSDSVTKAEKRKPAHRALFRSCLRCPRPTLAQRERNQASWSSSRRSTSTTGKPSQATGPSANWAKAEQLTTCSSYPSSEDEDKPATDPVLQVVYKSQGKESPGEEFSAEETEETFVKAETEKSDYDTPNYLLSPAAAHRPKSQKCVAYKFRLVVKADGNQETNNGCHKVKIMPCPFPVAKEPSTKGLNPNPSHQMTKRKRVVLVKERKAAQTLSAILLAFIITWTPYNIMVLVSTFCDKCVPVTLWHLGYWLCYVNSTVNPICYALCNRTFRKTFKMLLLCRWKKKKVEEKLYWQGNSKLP
smiles,measurement,value
O=C1C(=O)N(CCOc2ccccc2)c2ccc(OC(F)(F)F)cc21,fold shift,19.2
